Experimental data reported in PubChem BioAssay (Tox21).
Inconclusive results are not listed. Where a call stands in place of a potency, no number is given. The source made the active and inactive calls. Calls follow the shape of the dose curve; as a rule, active = well fitted cell-killing curve with a large enough effect in the repeat runs; inconclusive = weak or mixed curves, or effect the other way; inactive = flat fitted curve, though single readings scatter.

Key:
[1] = cAMP Responsive Elements (CRE) small molecule antagonists, cell-based qHTS assay: qHTS cell viability counter screen (AID 2060913); also: nearly all actives have a fitted effect of over 40% in size
How it was run: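 Cytotoxicity counter screen multiplexed with the CRE-bla antagonist read: HEK293T cells in DMEM with dialyzed FBS and 25 mM HEPES were treated 3 hrs under 0.25 uM final NKH477, then viability measured by CellTiter-Glo luminescence.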

[2] = cAMP Responsive Elements (CRE) small molecule agonists, cell-based qHTS assay: qHTS cell viability counter screen (AID 2060914);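 also: viability read after 3 h of compound exposure; nearly all actives have a fitted effect of over 50% in size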
How it was run: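 CRE-bla HEK 293T cells, plated 18 h at 37 °C, were exposed to compounds for 3 h at 37 °C/5% CO2. Viability was then measured in the same wells by CellTiter-Glo luminescence after 30 min at room temperature.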

Row | SMILES | Potency [1] | Potency [2]
1 | CC1(c2ccccc2)OC(C(=O)O)=CC1=O (stereo unspecified) | inactive | inactive
2 | C=CCc1cc(S(=O)(=O)c2ccc(O)c(CC=C)c2)ccc1O | inactive | inactive
3 | O=C(N/N=C/c1ccc([N+](=O)[O-])o1)c1ccc(O)cc1 | inactive | inactive
4 | O=C(Nc1ccccc1)c1cc([N+](=O)[O-])ccc1Cl | inactive | inactive
5 | [O-][n+]1cccc(/C(Cl)=N/OC[C@@H](O)CN2CCCCC2)c1 | inactive | inactive
6 | CC(=O)CCC(C)C | inactive | inactive
7 | CC/C=C\C/C=C\C/C=C\CCCCCCCC(=O)O | inactive | inactive
8 | CCOC(=O)C1=C(C)NC(C)=C(C(=O)OC)C1c1cccc(Cl)c1Cl (stereo unspecified) | inactive | inactive
9 | Cc1ccc2c(c1[N+](=O)[O-])C(=O)c1ccccc1C2=O | inactive | inactive
10 | Nc1nc2c(ncn2COC(CO)CO)c(=O)[nH]1 | inactive | inactive
11 | CC(C(=O)O)c1ccc2c(c1)Cc1cccnc1O2 (stereo unspecified) | inactive | inactive
12 | OCCOCCOCCOCCO | inactive | inactive
13 | Cc1ccc(-c2ccccc2)cc1 | inactive | inactive
14 | N[C@H]1CN(c2c(F)cc3c(=O)c(C(=O)O)cn(C4C[C@H]4F)c3c2Cl)CC12CC2 (stereo partly specified) | inactive | inactive
15 | CC(C)(C)c1ccc(C(=O)CCCCl)cc1 | inactive | inactive
16 | O=C1c2ccccc2C(=O)c2c(O)c(O)cc(O)c21 | inactive | inactive
17 | C=C[C@H]1CN2CC[C@H]1C[C@@H]2[C@@H](O)c1ccnc2ccc(OC)cc12 | inactive | inactive
18 | C=C(C)[C@@H]1CC=C(C)C(=O)C1 | inactive | inactive
